Hit rate of the full screen: of about 9,600 compounds, about 20 (0.2%) were called active. The entries come from a sample that favours actives as a whole. Values without a mark were called inactive.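 The calls were made as follows: active = highest normalized replicate activity of 15 or more, or at least half the replicates reach 15 or more; inactive = neither condition met.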
Experiment: activators of Pax4 gene expression, primary screen, RT-PCR, mouse alpha TC1 cells, single point (AID 1053180);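 also: Pax4 Ct normalized to GAPDH with activation seen as lower delta delta Ct; plate controls were plate neutral control wells for no effect and Pax4 plasmid positive control for full effect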
Conditions: Pax4 mRNA qPCR, 6 days, at 10 µM, hits give high values, 100% = Pax4 plasmid added at qPCR

**Q.** For `O=C(C[C@H]1C[C@@H]2c3cc(NC(=O)NC4CCCC4)ccc3O[C@@H]2[C@@H](CO)O1)NCc1ccccc1F`, which activation is on record?
**A.** 0.0035%

**Q.** Which activation does the source give for `COc1ccc(S(=O)(=O)Nc2ccc3c(c2)CC(=O)N([C@H](C)CO)C[C@H](C)[C@H](CN(C)Cc2ccc(C(=O)Nc4ccccc4N)cc2)O3)cc1` here?
**A.** 15.1% (active)

**Q.** Which activation does the source give for `CN1C(=O)c2cc(NC(=O)c3cscn3)ccc2OC[C@H]2O[C@H](CC(=O)NCc3ccc(Cl)c(Cl)c3)CC[C@@H]21` here?
**A.** 0.0025%

**Q.** For `COc1ccc2c3c([nH]c2c1)[C@H](CO)N(S(=O)(=O)c1cn(C)cn1)CC31CCN(CC2CCCCC2)CC1`, which activation is on record?
**A.** 0.0045%

**Q.** With `COCCN(C[C@H]1N[C@H](CO)[C@@H]1c1ccccc1)C(=O)NC1CCCC1` as the molecule, how does the activation read?
**A.** 0.002%

**Q.** For `COc1ccc(C[C@@H]2CCn3cc(nn3)COC[C@H](C)NC2=O)cc1`, which activation is on record?
**A.** 0.0005%

**Q.** For `C[C@@H]1CCCCO[C@@H](CN(C)CC2CCCCC2)[C@H](C)CN([C@H](C)CO)C(=O)c2cc(NS(C)(=O)=O)ccc2O1`, which activation is on record?
**A.** -0.001%

**Q.** For `CN(C)C(=O)c1ccc(-c2ccc(C3[C@@H]4CN(Cc5ccccc5Cl)C[C@H]3N4)cc2)cc1` (stereo not given in full), which activation is on record?
**A.** 0.0085%

**Q.** Which activation does the source give for `O=C(C1CCOCC1)N1CC(=O)N2[C@H](CO)[C@@H](c3ccc(/C=C/c4ccccc4)cc3)[C@H]2C1` here?
**A.** 0.002%

**Q.** For `CO[C@H](CN(C)C(=O)C1CCOCC1)[C@@H](C)CN(C(=O)Nc1ccc(C(F)(F)F)cc1)[C@@H](C)CO`, which activation is on record?
**A.** 0.0085%

**Q.** With `COc1ccc2c3c(n(C)c2c1)[C@H](CO)N(C)CC31CN(S(=O)(=O)c2cccs2)C1` as the molecule, how does the activation read?
**A.** 0.001%

**Q.** With `CO[C@@H](CN(C)C(=O)c1ccc2c(c1)OCO2)[C@@H](C)CN([C@H](C)CO)S(=O)(=O)c1ccc(Cl)cc1` as the molecule, how does the activation read?
**A.** 0.019%

**Q.** With `COc1ccc(S(=O)(=O)N2C[C@H](O)COC[C@@H]3O[C@@H](CC(=O)N[C@H]4CCN(Cc5ccccc5)C4)CC[C@H]32)cc1` as the molecule, how does the activation read?
**A.** -0.0135%

**Q.** With `C[C@H]1CN([C@@H](C)CO)C(=O)c2cc(NS(=O)(=O)c3ccc(F)cc3)ccc2O[C@H]1CN(C)C(=O)Nc1ccccc1` as the molecule, how does the activation read?
**A.** 0.002%

**Q.** With `CO[C@@H]1CN(C)C(=O)c2ccc(NC(=O)c3ccccc3F)cc2OC[C@H](C)N(C)C[C@H]1C` as the molecule, how does the activation read?
**A.** 0.0025%

**Q.** With `O=C(C[C@H]1CC[C@@H]2[C@H](COC[C@@H](O)CN2S(=O)(=O)c2cccc(Cl)c2)O1)N1CCOCC1` as the molecule, how does the activation read?
**A.** 0%

**Q.** For `O=C(Nc1ccc2c(c1)[C@@H]1C[C@@H](CC(=O)N3CCCCC3)O[C@H](CO)[C@@H]1O2)NC1CCCCC1`, which activation is on record?
**A.** 0.012%

**Q.** Which activation does the source give for `COc1ccc(S(=O)(=O)Nc2ccc3c(c2)CC(=O)N([C@H](C)CO)C[C@@H](C)[C@H](CN(C)Cc2ccc(C(=O)Nc4ccccc4N)cc2)O3)cc1` here?
**A.** 0.03%

**Q.** Which activation does the source give for `CCC(=O)N1CC2(C1)CN(C(=O)c1cnccn1)[C@@H](CO)c1c2c2ccc(OC)cc2n1C` here?
**A.** 0.0005%

**Q.** For `Cc1ccc(S(=O)(=O)N2C[C@H]3[C@@H](c4ccccc42)[C@@H](CO)N3Cc2cccnc2)cc1`, which activation is on record?
**A.** 0.002%

**Q.** Which activation does the source give for `CCCC(=O)N1CC2(C1)CN(C(=O)c1ccc(F)cc1)[C@H](CO)c1[nH]c3cc(OC)ccc3c12` here?
**A.** 0.003%

**Q.** Which activation does the source give for `COc1ccccc1-c1ccc(C2[C@@H]3CN(Cc4cccc(F)c4)C[C@H]2N3)cc1` (stereo not given in full) here?
**A.** 0.062%

**Q.** With `C[C@H](NC(=O)C[C@@H]1C=C[C@H](NC(=O)c2cccnc2)[C@@H](CO)O1)c1ccccc1` as the molecule, how does the activation read?
**A.** 0.001%

**Q.** With `C[C@H](CO)N1C[C@H](C)[C@@H](CN(C)Cc2ccc(Oc3ccccc3)cc2)Oc2c(NC(=O)CCC(F)(F)F)cccc2C1=O` as the molecule, how does the activation read?
**A.** 0.039%

**Q.** Which activation does the source give for `O=C(C[C@@H]1C[C@@H]2c3cc(NS(=O)(=O)c4ccc(F)cc4)ccc3O[C@@H]2[C@@H](CO)O1)N1CCc2ccccc2C1` here?
**A.** 0.011%

**Q.** For `Cc1cccc(-c2ccc(C3[C@@H]4CN(C(=O)Nc5ccc(F)cc5)C[C@H]3N4)cc2)c1` (stereo not given in full), which activation is on record?
**A.** 0.272%

**Q.** With `CN(C)C(=O)c1cccc(-c2ccc(C3[C@@H]4CN(Cc5cocn5)C[C@H]3N4)cc2)c1` (stereo not given in full) as the molecule, how does the activation read?
**A.** 0.001%

**Q.** Which activation does the source give for `COc1ccc2c3c(n(C)c2c1)[C@@H](CO)N(C)CC31CCN(C(=O)c2ccc3c(c2)OCO3)CC1` here?
**A.** 0.0125%

**Q.** For `O=C(Cc1ccccc1)N1CC[C@@H]2[C@@H](CO)Nc3ccc(C#Cc4cccc(F)c4)cc3[C@@H]21`, which activation is on record?
**A.** 0.0035%

**Q.** For `COCC#Cc1ccc([C@H]2[C@@H](CO)N3CCCCN(C(=O)NC4CCCC4)C[C@H]23)cc1`, which activation is on record?
**A.** 0.001%

**Q.** For `COc1ccc2c3c(n(C)c2c1)[C@H](CO)N(S(=O)(=O)c1ccc(C)cc1)CC31CCN(C)CC1`, which activation is on record?
**A.** 0.052%

**Q.** With `CCCN(C)C[C@H]1OCCCC[C@@H](C)Oc2ccc(NC(=O)CCCN(C)C)cc2C(=O)N([C@H](C)CO)C[C@@H]1C` as the molecule, how does the activation read?
**A.** 0.002%

**Q.** For `C[C@@H]1CN([C@H](C)CO)C(=O)Cc2cc(NC(=O)C3CCCCC3)ccc2O[C@H]1CN(C)Cc1ccc(Cl)c(Cl)c1`, which activation is on record?
**A.** 0.389%

**Q.** For `CNC[C@H]1OCc2cn(nn2)CCCC(=O)N([C@@H](C)CO)C[C@H]1C`, which activation is on record?
**A.** 0.005%

**Q.** For `CNC[C@@H]1Oc2cc(C#Cc3ccccc3OC)ccc2S(=O)(=O)N([C@H](C)CO)C[C@H]1C`, which activation is on record?
**A.** 10.4% (active)

**Q.** For `COc1ccc2c3c([nH]c2c1)[C@H](CO)N(C(=O)Nc1ccc(F)cc1)CC31CN(S(=O)(=O)c2ccc(C)cc2)C1`, which activation is on record?
**A.** 0.006%

**Q.** For `CO[C@H]1CC[C@H]2CCOc3c(C#N)cccc3C(=O)N(C)C[C@H](OC)[C@H](C)C(=O)N(C)C[C@@H]1O2`, which activation is on record?
**A.** -0.0005%

**Q.** With `O=C(C[C@@H]1CC[C@@H]2[C@H](COC[C@@H](O)CN2Cc2cc(F)ccc2F)O1)NCc1ccc(Oc2ccccc2)cc1` as the molecule, how does the activation read?
**A.** 0.098%

**Q.** With `COCC(=O)N1CCC2(CC1)CN(Cc1ccccc1Cl)[C@H](CO)c1[nH]c3cc(OC)ccc3c12` as the molecule, how does the activation read?
**A.** 0.0015%

**Q.** For `O=C(CC1CC1)N1CC[C@@H]2[C@H]1c1cc(-c3ccc(F)cc3)ccc1N[C@@H]2CO`, which activation is on record?
**A.** 0.0045%

From PubChem BioAssay AID1053180 (Broad Institute, 2014)
